This passage reports activation results from PubChem BioAssay AID624126 (The Scripps Research Institute Molecular Screening Center, 2012).

Values joined by “and” are separate entries in the source; they are usually repeats but may differ in a detail not shown here. Equal entries are not always repeated. Out of some 360,000 compounds screened, about 1,400 (0.39%) were called active.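 How the source made its calls: active means activation above its plate's cutoff, the mean activation of sample wells plus 3 SD; inactive means the rest.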 The sample as a whole holds a higher share of actives than the screen did.

Muscarinic acetylcholine receptor M4 (Homo sapiens), sequence (P08173 whole entry, looked up): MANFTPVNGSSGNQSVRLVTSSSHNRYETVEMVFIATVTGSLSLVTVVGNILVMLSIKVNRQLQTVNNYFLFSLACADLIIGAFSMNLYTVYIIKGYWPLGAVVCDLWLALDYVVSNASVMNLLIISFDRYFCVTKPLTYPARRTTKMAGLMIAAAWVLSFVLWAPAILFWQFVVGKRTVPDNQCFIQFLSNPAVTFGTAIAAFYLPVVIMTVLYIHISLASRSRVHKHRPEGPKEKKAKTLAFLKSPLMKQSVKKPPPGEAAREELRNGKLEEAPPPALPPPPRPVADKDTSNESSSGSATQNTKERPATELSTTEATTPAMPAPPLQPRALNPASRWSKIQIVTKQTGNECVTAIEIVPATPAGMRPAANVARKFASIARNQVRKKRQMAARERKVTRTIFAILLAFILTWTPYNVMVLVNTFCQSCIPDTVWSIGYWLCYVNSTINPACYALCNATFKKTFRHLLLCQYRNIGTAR

The assay addresses Muscarinic acetylcholine receptor M4 (Homo sapiens) (UniProt P08173). Description: human M4 muscarinic receptor positive allosteric modulators, primary screen, CHO-K1 cells, Fluo-8 calcium fluorescence (AID 624126). The following applies: CHO-K1 hM4/Gqi5, Fluo-8 calcium fluorescence, ACh EC20; at 3 µM; stronger effect = higher value; 0% = ACh EC20, 100% = maximal ACh.
On to `COC(=O)c1ccc(COC(=O)c2cnc(Cl)c(Cl)c2)cc1`, for which the activation was 1.26% (inactive).
In the case of `Cc1ccc(-n2ncc3c(Nc4cccc(C(=O)O)c4)ncnc32)cc1` it was 29.6% (active); in that of `CCCCCN(C(=O)CCC(=O)OCC(=O)NC1CCC(C)CC1)c1c(N)n(CCCC)c(=O)[nH]c1=O` (stereo not given), 9.55% (inactive); in that of `CCOC(=O)C1=C(c2ccccc2)O/C(=C(/C(=O)OC)C(F)(F)F)S1`, -8.8% (inactive).
In the case of `COc1ccccc1CN1CCCC(N2CCN(c3ccc(F)cc3)CC2)C1` (stereo not given) it was -7.29% (inactive); in that of `CC1CN(CCCOc2ccccc2-c2ccccc2)CC(C)O1` (stereo not given), -4.17% (inactive); in that of `CSc1nc(C)cc(SC(C(C)=O)C(=O)Nc2ccccc2)n1` (stereo not given), 22.6% (active).
With `Cc1cccc(-c2c(NC(=O)c3ccco3)oc3ccc(Cl)cc3c2=O)c1`, the activation was 7.81% (inactive).
Turning to `CN1CCN(c2cc3c(cc2F)c(=O)c(C(=O)O)cn3CCF)CC1`, the activation is 8.31% (inactive).
In the case of `Cc1ccc2cccc(O)c2[n+]1[O-]` it was 16.2% (inactive).
In the case of `CCCCc1ccc(NC(=S)N2CCCC(CO)C2)cc1` (stereo not given) it was 0.72% (inactive); in that of `Cc1cc(C)nc(NC(=O)c2cccc([N+](=O)[O-])c2)c1`, 31.6% (active); in that of `COc1cccc(CN(C)CC(=O)Nc2sc3c(c2C#N)CCC3)c1`, -0.97% (inactive).
In the case of `Cc1csc(SCC(=O)N(c2ccccc2)C(C)C)n1` it was 1.05% (inactive); in that of `Cc1cccc(OCCC(=O)Nc2ccccc2C(N)=O)c1`, 0.92% (inactive); in that of `CN=C(NC#N)NCCSCc1nc[nH]c1C`, -5.15% (inactive).
Consider `CCc1noc(C)c1C(=O)N1CCCC(N2CCN(c3ccc(F)cc3)CC2)C1` (stereo not given), for which the activation is 20% (active).
In the case of `COC(=O)c1scc(S(=O)(=O)C(C)(C)C)c1-n1cccc1` it was -11.5% (inactive).
In the case of `COc1cc(/C=C/C(=O)N2CCc3ccccc3C2)cc(OC)c1OC` it was -4.53% (inactive); in that of `Cc1[nH]c2c(C(=O)N3CCCC(CCC(=O)NCc4ccccc4F)C3)cccc2c1C` (stereo not given), -3.21% (inactive); in that of `Cn1c(SCC(=O)c2ccccc2)ncc(C(=O)Nc2ccc(F)cc2)c1=O`, 21.6% (active).
In the case of `CC(C)(C)C(=O)CN1C2=NCCN2c2ccccc21` it was -8.44% (inactive); in that of `CC(C#N)(NC(=O)CN1CCN(S(=O)(=O)c2cc(C(F)(F)F)ccc2Cl)CC1)C1CC1` (stereo not given), 0.11% (inactive); in that of `Cc1sc2ncnc(N3CCC(C(=O)NNC(=O)c4ccc(F)cc4)CC3)c2c1C`, -3.74% (inactive).
For the molecule `CCCCNC(=O)c1cn(CC)c2cc(N3CCN(C(=O)c4ccco4)CC3)c(F)cc2c1=O`, the activation is 18% (active).
In the case of `O=C(NCCNc1ccccc1[N+](=O)[O-])c1ccccc1F` it was -0.9% (inactive); in that of `O=C(Cc1ccc(S(=O)(=O)N2CCOCC2)s1)Nc1ccc(Br)c(C(F)(F)F)c1`, -10.2% (inactive).
For `COC(=O)c1ccc(CNC(=O)C2CCC(=O)N(Cc3ccccn3)C2)cc1` (stereo not given), the activation is 13.8% (active).
In the case of `COc1ccc(-c2c(NC(=O)c3ccco3)oc3ccc(Cl)cc3c2=O)cc1` it was 11.2% (inactive); in that of `O=C(NCc1cccnc1)C12CC3CC(CC(C3)C1)C2`, -4.11% (inactive); in that of `C=CCOc1ccc(/C=C/C(=O)OC(C)C(=O)Nc2ccc(NC(C)=O)cc2)cc1` (stereo not given), 0.99% (inactive).
In the case of `CC(C(=O)NCCc1ccc(S(N)(=O)=O)cc1)N1C(=O)CC(C)(C)Sc2ccccc21` (stereo not given) it was -2.13% (inactive); in that of `O=C(c1cnccn1)N1CCN(S(=O)(=O)c2cccc(Cl)c2)CC1`, 1.28% (inactive); in that of `Cc1ccc2nc(-c3ccncc3)cc(C(=O)Nc3ccncc3)c2c1`, 20.7% (active).
In the case of `CC(C)NC(=O)N1Cc2cc(C(=O)NCC(F)(F)F)nc(-c3cccc(-c4cc5ccccc5o4)c3)c2[C@@H]1CCO` it was 1.14% (inactive).
`COCCn1c(SCC(=O)Nc2ccccc2F)nc2c(c1=O)SCC2`: the activation is 1.76% (inactive).
In the case of `N/C(=N\OC(=O)CCc1ccccc1)c1cccnc1` it was 24.5% (active); in that of `COc1ccc(CCNC(=O)CN2C(=O)CCSc3ccccc32)c(OC)c1`, 0.14% (inactive); in that of `CC(=O)c1c(C)[nH]c(C(=O)N2CCN(S(=O)(=O)c3ccc(F)c(F)c3)CC2)c1C`, 1.38% (inactive).
In the case of `COC(=O)c1ccc(OC(=O)c2nn(C)cc2Cl)c(OC)c1` it was 22% (active).
As to `CCCc1cc(=O)[nH]c(SCC(=O)N2CCN(S(=O)(=O)c3ccc(C)cc3C)CC2)n1`, the activation is -1.77% (inactive).
In the case of `CCc1ccc(NC(=O)C(C)OC(=O)/C=C/c2cccc([N+](=O)[O-])c2)cc1` (stereo not given) it was 30.3% (active); in that of `CCN(CC(=O)NCc1cccs1)C(=O)/C=C/c1ccc(C)cc1`, 23.5% (active).
`C=CCOc1ccc(/C=N/n2cncn2)cc1OC`: the activation was 8.05% (inactive).
In the case of `COc1ccccc1N1CCN(Cc2cc(OC)c3c(c2)OCO3)CC1` it was -6.02% (inactive); in that of `COc1ccccc1-n1c(=S)[nH]c2c(sc(=S)n2-c2ccc(C)cc2C)c1=O`, 2.71% (inactive).
`CC1CN(CCOc2ccccc2[N+](=O)[O-])CC(C)O1` (stereo not given): the activation was 1.64% (inactive).
In the case of `COc1ccc(C(=O)CN2C(=O)NC3(CCc4ccccc43)C2=O)c(OC)c1` (stereo not given) it was 22.9% (active); in that of `CCCCOc1ccc(CON(C(C)=O)C(C)=O)cc1Cl`, -9.39% (inactive).
In the case of `Cn1c(CCN2CCN(c3ccccn3)CC2)nc2cc(NS(=O)(=O)c3ccc(F)cc3)ccc21` it was -13.9% (inactive); in that of `Cc1ccccc1NC(=O)CCOc1ccccc1`, 15.2% (active).
In the case of `COc1ccc(/C(N)=N/OC(=O)CCCc2ccccc2)cc1` it was 1.71% (inactive).
Consider `CCOc1cc(C(C(=O)NCC2CCCO2)N(C(=O)Cn2nnc3ccccc32)c2cccc(OC)c2)ccc1O` (stereo not given), for which the activation is 44.7% (active).
In the case of `CCc1cccc(NC(=O)COC(=O)c2cc(=O)c3ccccc3o2)c1` it was 10.9% (inactive); in that of `CCCc1cc(=O)[nH]c(SCC(=O)N2C(C)CCCC2C)n1` (stereo not given), 2.48% (inactive).
In the case of `CCOC(=O)c1sc(NC(=O)C2CSC3(C)CCC(=O)N23)nc1C` (stereo not given) it was 2.06% (inactive).
In the case of `CC(C)n1ncc2c(C(=O)N3CCN(Cc4cccs4)CC3)cc(C3CC3)nc21` it was 3.71% (inactive); in that of `O=C(CN1C(=O)S/C(=C\c2ccccc2F)C1=O)NCCCn1ccnc1`, 17.2% (active); in that of `CCOCCCn1c(SCC(=O)Nc2cc(OC)ccc2OC)nc2ccccc2c1=O`, -0.05% (inactive).
Consider `COc1cccc(CNCCc2c[nH]c3ccccc23)c1OCc1ccccc1F`, for which the activation is -8.42% (inactive).
Turning to `CCOc1ccc(/C=C/C(=O)N(CC)CC(=O)NCc2cccs2)cc1OC`, the activation is -5.1% (inactive).
In the case of `C/C(=N\NC(=O)c1cccc([N+](=O)[O-])c1)c1cccnc1` it was 1.53% (inactive).
In the case of `COC(=O)c1c(NC(=O)COc2ccc(Cl)cc2Cl)sc2c1CC(C)(C)NC2(C)C` it was 14.6% (inactive); in that of `Cc1ccccc1NC(=O)NC1(C(=O)N2CCCC2)CCCCC1`, 9.77% (inactive); in that of `Cc1cc(NC(=O)C(C)SCC(=O)Nc2cccc(S(=O)(=O)N3CCCCCC3)c2)no1` (stereo not given), -6.44% (inactive).
With `C=CCC1(CC=C)CCCN1C(=O)CC1C(=O)NCCN1Cc1ccccc1OC` (stereo not given), the activation is 9.2% (inactive).
`COc1cc2c(cc1OC)CN(C(C)C(=O)Nc1cccc(S(=O)(=O)N3CCOCC3)c1)CC2` (stereo not given): the activation is 1.73% (inactive).
In the case of `O=C1c2cccc3cc(Br)cc(c23)C(=O)N1Nc1ccccc1` it was 21.6% (active); in that of `CCNC(=O)CCc1nc(-c2ccc(C(C)(C)C)cc2)no1`, 1.74% (inactive); in that of `Cc1cccc(-n2c(SCC(N)=O)nc3c(c2=O)C2(CCCCC2)Cc2ccccc2-3)c1`, -5.47% (inactive).
In the case of `Cc1c(C(=O)c2cccc([N+](=O)[O-])c2)c2ccccn2c1CCC#N` it was -5.93% (inactive).
In the case of `CC(=O)c1sc(N)nc1C` it was 3.44% (inactive) and -1.75% (inactive); in that of `CCN1C(=O)c2cccc3c(S(=O)(=O)Nc4ccccc4O)ccc1c23`, 17.5% (active); in that of `CC1(C(=O)NCc2ccc3c(c2)OCO3)CCN1C(=O)Cc1cccs1` (stereo not given), 3.27% (inactive).
Turning to `O=C(COC(=O)c1ncc(Cl)c(Cl)c1Cl)NCc1ccccc1`, the activation was 16.7% (inactive).
As for `Cc1ccc(NC(=O)c2cnc(SCC(=O)NCC3CCCO3)n(C)c2=O)cc1` (stereo not given), the activation is 21.4% (inactive).
In the case of `COc1ccc(CC(=O)N2N=C(C)CC2(O)C(F)(F)F)cc1` (stereo not given) it was 24% (active); in that of `CCN(CC(=O)NCc1cccs1)C(=O)c1ccccc1F`, 0.45% (inactive).
Turning to `CCc1nnc(NS(=O)(=O)c2ccc(NC(=S)NC(=O)/C=C/c3cccs3)cc2)s1`, the activation is -0.35% (inactive).
In the case of `COc1ccc(C(=O)C2CCCN(C(=O)c3ccc(OC)o3)C2)c(C)c1` (stereo not given) it was -1.21% (inactive).
On to `Cc1cc(=O)[nH]c(Nc2cccc(Br)c2)n1`, for which the activation is -7.26% (inactive).
In the case of `COc1ccc(CCNC(=O)COC(=O)c2ncc(Cl)c(Cl)c2Cl)cc1OC` it was 0.15% (inactive); in that of `O=S(=O)(Nc1ncccn1)c1ccc(NS(=O)(=O)c2cccc(Cl)c2Cl)cc1`, 3.83% (inactive); in that of `Cc1cc2[nH]ncc2cc1NC(=S)NC(=O)c1ccccc1`, 31.9% (active).
In the case of `COc1cccc(NC(=O)Cn2c3ccccc3c3nc4n(c(=O)c32)CCS4)c1` it was 7.32% (inactive).
In the case of `CCOC(=O)c1c(CN(C)C)n(-c2ccccc2)c2cc(Br)c(O)cc12` it was 1.89% (inactive); in that of `O=C(CCc1nc(-c2ccccc2)no1)Nc1cccc(C(=O)NC2CC2)c1`, 10.1% (inactive).
Regarding `COC(=O)CSc1ncnc2c1cnn2-c1ccc(C)cc1C`, the activation is 1.46% (inactive).
In the case of `Cc1cc(=O)oc2c(C)c(OCC(=O)NCCN3CCOCC3)ccc12` it was -1.9% (inactive); in that of `O=[N+]([O-])c1ccc(N2CCN(S(=O)(=O)c3ccc4ccccc4c3)CC2)cc1NCc1ccco1`, 14% (inactive); in that of `CN(CC(=O)NCc1ccc2c(c1)OCO2)CC(=O)Nc1ccc(F)c(F)c1F`, -5.56% (inactive).
In the case of `CCOc1ccc(NC(=O)[C@H](C)NC(=O)C2CC(=O)N(c3ccc(OC)cc3)C2)cc1` (stereo not given in full) it was 17.5% (active).
In the case of `COc1cccc(C2=CC(=O)C[C@H](c3ccc(F)cc3)C2)c1OC` it was 2.96% (inactive).
Regarding `Cc1c(Cl)cccc1NC(=O)CCC(=O)N/N=C/c1ccco1`, the activation was 4.77% (inactive).
Consider `Cc1ccn2cc(-c3nonc3C)cc2c1`, for which the activation is 3.14% (inactive).
